# Laboratory results taken from ChEMBL document CHEMBL3988442, “University of Dundee, Small-Polar-MMV Screening Library” (2021).
# Screen size: about 48,000 compounds; about 13,000 (27%) showed an effect of 50% or more. Some of the results follow.
# Test system: Wolbachia pipientis
# Experiment: Anti-Wolbachia Cell-Based Screen
# Assay type: functional
# Parameters: scale not given: in the data most compounds retested in dose-response had high values
# Conditions: 5 µM
row,SMILES,Percent Effect [%]
1,Cc1cnn(CC2CCCCN2Cc2nnc(C3CC3)n2C)c1 (stereo unspecified),0.7799
2,Cc1cccc(CN2C[C@H]3C[C@H](C(=O)NCc4cccnc4)[C@@H](C2)O3)c1.O=C(O)C(F)(F)F.O=C(O)C(F)(F)F,-0.193
3,Cn1nc(C(=O)N(CC(F)(F)F)c2cccc(Cl)c2)ccc1=O,-17.45
4,O=C(Cc1ccccc1F)N1CCC[C@@H]1Cn1c(=O)oc2ccccc21,111.4
5,O=C(c1ccnnc1)N1C[C@H]2CCC[C@@H](OCc3cccnc3)[C@@H]2C1,-7.774
6,COCCN(C)CCN1CC2(CCN(C3CCOCC3)CC2)OC1=O,-18.87
7,CNC(=O)[C@@]12CCO[C@@H]1CCN(Cc1scnc1C)C2.O=C(O)C(F)(F)F,-1.55
8,CCCc1nc(C)c(C(=O)NC2CCN(c3ncccn3)CC2)s1,-4.746
9,Cc1ncsc1CCN(C)C(=O)CN1CCOc2ccccc2C1,0.429
10,O=C(C1CSc2ccccc2O1)N1CCN(CCO)CC1 (stereo unspecified),-0.8425
11,CCc1cn[nH]c1C1CCCN(C(=O)c2cnc(NC(C)C)nc2)C1 (stereo unspecified),-3.348
12,Cc1nc(C)n(CC2CCCN(Cc3ccc(C(N)=O)cc3)C2)n1 (stereo unspecified),-2.004
13,CN(CC(=O)N1CCC(C(O)c2ccccc2)CC1)c1cnccn1 (stereo unspecified),-4.983
14,Cc1[nH]nc(CCC(=O)N2CCc3ncnc(NCCO)c3CC2)c1C,77.14
15,CC(NCCN1CCC(N(C)C)CC1)c1ccc(Cl)s1 (stereo unspecified),1.149
16,O=C1CC(c2ccc3ccccc3n2)c2c(n[nH]c2C2CCC2)N1 (stereo unspecified),48.61
17,O=C(C1CCOCC1)N1C[C@H]2CCC[C@@]2(COc2cccnc2)C1.O=C(O)C(F)(F)F,89.34
18,COc1ccc(C(C)N2CCC(CNC(C)=O)CC2)cc1Cl (stereo unspecified),4.452
19,CN(C)C(=O)N1CCN(C(=O)Nc2nc(-c3ccccc3)ns2)CC1,-9.811
20,CC(C)Cn1nnnc1SC(C(=O)NCc1cccnc1)C(C)C (stereo unspecified),111.1
21,CCSCc1ccc(C(=O)N2CCCN(CC)CC2)cc1,93.96
22,Cc1cc(CN(C)C(=O)NC(C)Cc2ccc(O)cc2)no1 (stereo unspecified),12.34
23,O=C(c1cc(Cn2cnc3ccccc32)on1)N1CCOCC1,-10.83
24,CCN(CC)c1ccc2ccc(C(=O)O)cn12,-4.44

row,SMILES,Percent Effect [%]
1,Cc1noc(C)c1CN1CCOCC12CCN(c1cnccn1)CC2.O=C(O)C(F)(F)F,82.98
2,Cc1cc(C)n(C2CCCN(C(=O)c3cn4cccnc4n3)C2)n1 (stereo unspecified),140.9
3,CCN1CC(CN(C)Cc2nc(-c3cccc(C)c3)oc2C)CC1=O (stereo unspecified),105.1
4,CC(C)Nc1ncccc1C(=O)NCc1ncc[nH]1,7.716
5,Cc1nc(CCCNC(=O)c2cc(F)ccc2O)n[nH]1,85.21
6,O=C(O)C(F)(F)F.O=C(O)C(F)(F)F.c1cc(CN2CC[C@H]3CO[C@H](CN4CCOCC4)[C@H]3C2)cs1,117.2
7,Cc1cc(NC(=O)C2CCCN(C(=O)NCC(C)C)C2)ccn1 (stereo unspecified),89.55
8,Cc1noc(NC(=O)c2ccc(OC(F)(F)F)cc2)n1,14.41
9,CN1CCN(C(=O)N2C[C@H]3CC[C@@H]2CN(Cc2ccccc2)C3)CC1,-20.32
10,Cc1oc(C(=O)O)cc1S(=O)(=O)Nc1cc(Br)ccc1F,94.97
11,Cc1cccc(CNC(CN2CCN(C)CC2)c2ccccc2)c1 (stereo unspecified),16.68
12,Cc1nn(C)c(Cl)c1C1CCCN1C(=O)c1ccc2c(c1)COC2 (stereo unspecified),103.2
13,CN(C)C1CCN(C(=O)NCc2ccccc2Cn2cncn2)CC1,-21.25
14,CC(C)S(=O)(=O)C(C)C(=O)NCc1ccccc1OCc1ccccc1 (stereo unspecified),96.24
15,CNC(=O)c1cccc(NC(=O)Cn2nc(-c3cccs3)oc2=O)c1,-3.203
16,COCCCN(C)C(=O)c1cccc(Nc2cnccn2)c1,100
17,CCOC(=O)c1ccccc1NC(=O)CN(C)Cc1ccccc1Cl.O=C(O)C(=O)O,16.66
18,COc1cc(C)nc(N2CCN(C(=O)c3ccc[nH]3)CC2)n1,4.964
19,Cc1nc2c(c(=O)n1C)CCN(C(=O)CCc1ccccn1)CC2,-4.884
20,CS(=O)(=O)NC1CCN(C(=O)NCCNc2ccccn2)CC1,2.154
21,O=C(NCc1ccccn1)NC1CCCN(c2ncccn2)C1 (stereo unspecified),20.37
22,C=C(C)CN(CC)Cc1nc(C)no1,10.24
23,Cc1nc(C)n(Cc2cccc(NC(=O)NC(C)(CO)C3CC3)c2)n1 (stereo unspecified),-1.537
24,O=C(CN1C(=O)CCNC1=O)N1CCC2(CCc3ccccc32)CC1,-1.469

row,SMILES,Percent Effect [%]
1,Cc1noc(CNc2ccccc2C(=O)N2CCCC(O)C2)n1 (stereo unspecified),-16.45
2,Cc1cnn(CC2CCCN2Cc2cc(=O)n3c(C)csc3n2)c1 (stereo unspecified),1.323
3,CCN(CC)C(=O)CN1CCCC1c1nc(C)c2c(n1)N(C)C(=O)CC2 (stereo unspecified),125.7
4,CC(=O)NC1CCCN(Cc2ccc(-n3ccnc3)cc2)C1 (stereo unspecified),4.103
5,O=C1N(c2cccc(F)c2)Cc2nc(=O)[nH]n21,-10.2
6,COc1c(C2CCCN2C(=O)c2ccnc(N(C)C)c2)c(C)nn1C (stereo unspecified),3.661
7,Cc1nc(C2CCCN2C(=O)CCn2cncn2)no1 (stereo unspecified),102.5
8,CCc1cc(-c2nccn2-c2ccccc2CN2CCOCC2)on1,1.321
9,Cc1ccccc1CSc1nc(N)cc(N2CCC(CC(N)=O)CC2)n1,7.144
10,CC(C)n1cc(CN2CCCN(C(=O)c3cc(Cl)c[nH]3)CC2)cn1,1.101
11,CCC1c2cccn2CCN1S(=O)(=O)N1CCOCC1 (stereo unspecified),79.2
12,CCCN1CCCC2(CCN(S(=O)(=O)c3cc(C)nn3CC)C2)C1=O (stereo unspecified),-15.13
13,COCCN1CCC(NCc2cccnc2)C1 (stereo unspecified),-0.4239
14,Cc1cnn(CC2CCCCN2Cc2nc(N)c3ccccc3n2)c1 (stereo unspecified),-1.986
15,CC1(C)CC(N(Cc2ccncc2)Cc2cccnc2)CC(C)(C)N1.O=C(O)CC(O)(CC(=O)O)C(=O)O,106.8
16,Cc1ccc2nc(C(=O)N3CC(n4nc(C)cc4C)C3)cn2c1,-3.622
17,Cc1cnc(CN(C)C2CCN(CC(=O)Nc3nncs3)C2)o1.O=C(O)C(F)(F)F (stereo unspecified),3.209
18,COc1cccc(CN2CCCCCC2c2cccc(C)c2)c1O (stereo unspecified),-3.31
19,Cc1cccc2[nH]c(C3CCN(C(=O)c4cnc(O)cc4O)CC3)nc12,-25
20,Cc1ncsc1C(=O)NCc1cccnc1N(C)CCc1ccccn1,6.517
21,CC(C)=CCN1CCC2(CC1)CC(=O)N(Cc1cc(F)cc(F)c1)C2,132.9
22,O=C(CC1CCCO1)NCCc1ccc(Br)cc1F (stereo unspecified),2.724
23,O=C(CN1CCOCC1CC(=O)c1ccco1)NCc1ccccn1 (stereo unspecified),-22.29
24,CCC(C)(NCC(=O)Nc1ccccc1)c1nc(C)cs1 (stereo unspecified),-1.246

row,SMILES,Percent Effect [%]
1,O=C(NC[C@@H]1CCCN1)c1cc(COc2cccc(C(F)(F)F)c2)[nH]n1,1.903
2,CCc1csc(CCNC(=O)C2CC(=O)N(C(C)C)C2)n1 (stereo unspecified),2.498
3,Cc1nc(C)n(CC2CCCN(c3ncnc4c3CCC4)C2)n1 (stereo unspecified),-12.81
4,CC(=O)N1CCS(=O)(=O)[C@@H]2CCN(S(=O)(=O)CC(C)C)CC[C@@H]21,8.105
5,CC1(c2ccccc2)CCCN(Cc2nnc(-c3cccnc3)o2)C1 (stereo unspecified),-17.9
6,CC(NCc1cccc(COC2CCCC2)c1)c1cnn(C)c1 (stereo unspecified),126.5
7,O=C(COc1coc(CN2CCCC2)cc1=O)NCc1ccccc1Cl,13.29
8,CN(C)CCN1CC(C(=O)N2CCC(c3nccn3C)CC2)CC1=O (stereo unspecified),2.201
9,Cl.c1cc(CNc2cnc(C3CCCN3)cn2)ccn1 (stereo unspecified),93.64
10,Cc1nc(C)c(CN2CCOC[C@H](Oc3ccccc3)C2)s1,-8.964
11,CCCN1CC2(CCN(c3cc(C4CC4)ncn3)CC2)CC1C(=O)O (stereo unspecified),-4.033
12,COCCOc1ccc(CNc2cnc3ccccc3n2)cn1,132.7
13,Cc1ccsc1CCNC(=O)C1(Oc2cccnc2C)CCNCC1,14.81
14,O=C(NC[C@]1(O)CN(Cc2ccccc2F)C[C@H]1O)c1ccccn1,-4.429
15,COc1ccc(C(C)N(C)Cc2c(C(C)C)[nH]c3ncccc23)cc1 (stereo unspecified),47.71
16,CCOCCN1CCN(Cc2nnc(-c3ccco3)o2)CC1,1.125
17,O=C(CCC1CCCCO1)NCc1cnn(-c2ccc(F)cc2F)c1 (stereo unspecified),2.583
18,Cc1cccnc1CNc1cc(N2CCCC2CO)ncn1 (stereo unspecified),-0.7119
19,CN(C(=O)NCCCN1CCCC1)C1CCN(c2ccccc2)C1=O (stereo unspecified),-8.204
20,COc1ccnc(N2CCCN(C(=O)Cc3ccc(C)s3)CC2)n1,128.9
21,O=C(O)C(F)(F)F.O=C([C@H]1CN(Cc2ccccc2F)C[C@H]2OCC[C@@H]12)N1CCCO1,3.627
22,CCCc1noc(CCC(=O)NC(C)c2nnc3n2CCCCC3)n1 (stereo unspecified),-7.808
23,COc1ccc(CN2C[C@H](O)C[C@H]2c2nc(-c3ccccc3)no2)cc1,10.67
24,COC(=O)C(C)(C)NC(=O)C1CC(=O)N(CC2CC2)C1 (stereo unspecified),110.1
